Data published in ChEMBL document CHEMBL1201862, “PubChem BioAssay data set” (2004).
Among all 400,000 compounds or so, about 2,100 (0.53%) were called active. Not shown: some 14% with an inconclusive outcome. The rule behind the calls is not given here. Many of the other results were omitted from the sample, so actives are more common in it than they were.

Biological target: Ataxin-2 (Homo sapiens) (UniProt Q99700)
Assay: qHTS for Inhibitors of ATXN expression.
Assay type: functional

Ataxin-2 (Homo sapiens), sequence (Q99700 whole entry): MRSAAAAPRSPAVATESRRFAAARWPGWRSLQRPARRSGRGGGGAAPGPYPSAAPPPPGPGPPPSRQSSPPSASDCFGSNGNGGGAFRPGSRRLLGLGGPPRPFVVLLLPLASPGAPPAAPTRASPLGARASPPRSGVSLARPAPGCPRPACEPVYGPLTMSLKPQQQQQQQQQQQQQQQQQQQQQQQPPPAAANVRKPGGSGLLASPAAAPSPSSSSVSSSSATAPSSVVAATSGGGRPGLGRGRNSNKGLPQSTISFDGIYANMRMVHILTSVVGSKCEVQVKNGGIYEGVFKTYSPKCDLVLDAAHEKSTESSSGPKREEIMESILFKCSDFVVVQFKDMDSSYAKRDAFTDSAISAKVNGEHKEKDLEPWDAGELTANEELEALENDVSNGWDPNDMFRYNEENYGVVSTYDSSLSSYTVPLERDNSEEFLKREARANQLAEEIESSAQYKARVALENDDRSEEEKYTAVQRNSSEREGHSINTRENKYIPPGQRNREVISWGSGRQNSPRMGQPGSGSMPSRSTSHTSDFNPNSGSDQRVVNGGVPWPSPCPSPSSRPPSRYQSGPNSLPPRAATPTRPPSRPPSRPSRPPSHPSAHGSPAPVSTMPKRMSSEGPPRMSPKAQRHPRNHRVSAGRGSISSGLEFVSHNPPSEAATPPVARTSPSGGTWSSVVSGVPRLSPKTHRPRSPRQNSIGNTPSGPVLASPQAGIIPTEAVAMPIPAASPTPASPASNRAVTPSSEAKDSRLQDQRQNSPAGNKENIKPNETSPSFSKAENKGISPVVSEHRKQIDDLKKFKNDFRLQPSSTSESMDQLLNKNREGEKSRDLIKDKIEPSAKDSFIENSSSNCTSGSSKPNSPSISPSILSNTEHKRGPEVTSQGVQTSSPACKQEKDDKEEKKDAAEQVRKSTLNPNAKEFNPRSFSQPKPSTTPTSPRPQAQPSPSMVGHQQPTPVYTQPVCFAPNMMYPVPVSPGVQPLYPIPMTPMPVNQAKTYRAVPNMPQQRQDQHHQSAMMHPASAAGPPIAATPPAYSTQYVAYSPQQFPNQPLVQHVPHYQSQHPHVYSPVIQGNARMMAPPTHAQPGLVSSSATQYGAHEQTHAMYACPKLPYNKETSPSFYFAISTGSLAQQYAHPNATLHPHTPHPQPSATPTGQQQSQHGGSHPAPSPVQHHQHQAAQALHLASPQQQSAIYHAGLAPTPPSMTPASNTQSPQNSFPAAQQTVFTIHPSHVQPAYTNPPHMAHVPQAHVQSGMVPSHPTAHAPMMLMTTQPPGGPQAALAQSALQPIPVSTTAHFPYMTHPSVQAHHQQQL

SMILES	Potency
Nc1nc2nc(-c3cccs3)cc(C(F)(F)F)n2n1	inactive
COc1cc(C2CC(=O)N(Cc3ccc(F)cc3)c3ccccc3S2)cc(OC)c1OC (centres undefined)	28.2 µM (active)
CCCCCC(=O)Nc1ncc2c(n1)CC(c1cccs1)CC2=O (centres undefined)	inactive
COc1cccc(/C=C2\SC(=S)N(CCCC(=O)N3CCCCC3CCO)C2=O)c1 (centres undefined)	39.8 µM (active)
CCOc1ccc(NC(=O)C2CCCN(c3nn4c(=O)cc(C)nc4s3)C2)cc1 (centres undefined)	inactive
O=C(Nc1cc[n+](-c2nc3ccccc3nc2[N-]S(=O)(=O)c2ccccc2)cc1)c1cccs1	inactive
Cc1ccc(CNC(=O)Cn2ncn3cccc3c2=O)cc1	inactive
CCN(CC)c1cc(C)c2cc(NC(=O)c3ccc(Br)o3)ccc2n1	35.5 µM (active)
C/C(=N\NC(=O)c1nc2ccccn2c1C)c1ccco1	inactive
C=CCN1c2ccccc2Sc2cnccc21	inactive
Cc1cc(N2CCN(C)CC2)nc2ccc(NC(=O)Nc3ccccc3)cc12	17.8 µM (active)
CC(=O)c1sc2nsc(SCCN3CCOCC3)c2c1N	inactive
CCOC(=O)C1=C(N)Oc2cc(O)ccc2C1c1ccc(F)cc1F (centres undefined)	inactive
CCCCCc1c(-c2cccc(Br)c2)ncn1CCc1ccccc1OC	39.8 µM (active)
O=C(Cc1ccccc1)Nc1cc([N+](=O)[O-])ccc1N1CCOCC1	inactive
O=C(O)/C=C/c1nc(-c2ccccc2)n2ccccc12	inactive
CCOC(=O)c1nnn(-c2nonc2N)c1-c1ccc(Br)cc1	inactive
Cc1cc2c(C)cc(=O)oc2c2c1NCCC2	inactive
CC(C)(C)c1ccc(SC2=C[C@@]3(O)CC[C@@H](O)[C@@](Sc4ccc(C(C)(C)C)cc4)(C2=O)[C@H]3O)cc1	25.1 µM (active)
CCN(CC)c1ccc(C(=O)N/N=C/c2ccc(N3CCOCC3)cc2)cc1	inactive
COc1ccc(/C=N/OCC(=O)N=Nc2c(O)[nH]c3ccc(Br)cc23)cc1	inactive
O[C@@H]1[C@@H]2c3cc4c(cc3CN3CCC(=C[C@@H]1O)[C@H]23)OCO4	6.31 µM (active)
O=C(NCCO)c1cc2cc(Cl)cc(Cl)c2oc1=O	inactive
COc1ccc(-c2nc(CSCC(=O)N3CCN(c4cccc(C)c4)C(C)C3)c(C)o2)cc1OC (centres undefined)	18.9 µM (active)
CN1C(=O)c2ccc(NC(=O)c3ccc(Cl)cc3Cl)cc2C1=O	inactive
CC(C)OC(=O)c1ccc(NCc2cc(O)ccc2O)cc1Cl	20 µM (active)

SMILES	Potency
O=C(Cn1c(C(F)(F)F)nc2ccccc21)Nc1ccccc1C(=O)O	inactive
CN1C(=O)NC(NS(=O)(=O)c2ccc(N)cc2)(C(F)(F)F)C1=O (centres undefined)	inactive
COc1ccc([N+](=O)[O-])c(S(=O)(=O)c2ccc(Cl)cc2)n1	14.1 µM (active)
CC1CCN(c2ccc3c(c2)S(=O)(=O)c2cc(C(=O)O)ccc2C3=O)CC1	inactive
CCOC(=O)c1ccc(NC(=O)N2C3CCCC2CC(NC(C)=O)C3)cc1 (centres undefined)	inactive
Cc1c(CCC(=O)NCCc2ccccc2)c(=O)oc2cc(O)ccc12	inactive
O=C(NCCCN1CCCC1=O)C1CCN(S(=O)(=O)c2ccccc2)CC1	inactive
O=C1NC[C@H](Cc2ccccc2)N(C[C@@H]2CCCN2C[C@H](Cc2ccccc2)N2C[C@H](Cc3ccccc3)N(CC3CCCCC3)C(=O)C2=O)C1=O	39.8 µM (active)
COc1ccc(C2CC(c3cccc(Br)c3)=NN2c2ccc(S(N)(=O)=O)cc2)cc1 (centres undefined)	inactive
CC(C)c1cc(NCCOCCO)n2c(nc3ccccc32)c1C#N	inactive
COc1ccc(-c2cc(C(=O)Nc3ccc(C(N)=O)cc3)c3ccccc3n2)cc1OC	inactive
COc1ccccc1OCc1ccc(C(=O)NC(C)c2ccccc2)o1 (centres undefined)	inactive
COc1ccc2noc3c2c1C(=O)c1ccccc1-3	39.8 µM (active)
CC[C@@H]1C(c2ccccc2)=NN(c2ccccc2)[C@H]1C(=O)N1CCOC1=O	inactive
Cc1ccc(Sc2nc3ccc(C)cn3c(=O)c2/C=N/O)cc1	inactive
CN(Cc1cccs1)c1nc(-c2cccnc2)nc2ccccc12	inactive
Cc1c(Br)c(C(F)(F)F)nn1CC(=O)NCc1ccco1	inactive
CCn1c(/C=C/c2cc[n+](C)cc2)nc2ccccc21	inactive
O=C1c2cccc3c(N4CCCCC4)ccc(c23)C(=O)N1c1ccccc1O	inactive
CCOC(=O)C1=C(Cc2ccc(Cl)cc2)C(=O)c2ccccc2C1=O	31.6 µM (active)
COc1ccc2nc(N3CCCC3)c(C#N)cc2c1	inactive
CCn1c(=O)c(C(=O)Nc2ccc(C)cc2)c(O)c2ccccc21	inactive
CN(C)c1ccc(-c2ccc3c(=O)c4ccccc4n(C)c3c2)cn1	inactive
O=C1c2cccc3c([N+](=O)[O-])ccc(c23)C(=O)N1c1ccccn1	inactive
CN1CCN(S(=O)(=O)c2ccc(NC(=O)COc3ccccc3)cc2)CC1	inactive
CC(C)(C)c1ccc(SCCc2cccnc2)cc1	inactive

SMILES	Potency
C=CCNC(=O)c1c(N)n(-c2cccc(S(N)(=O)=O)c2)c2nc3ccccc3nc12	inactive
Cc1csc(SCC(=O)NC(=O)NC(C)(C)C)n1	inactive
Nc1c(C(=O)N/N=C/c2cccnc2)oc2nc(-c3ccccc3)cc(-c3ccco3)c12	inactive
COC(=O)c1c(NC(=O)c2ccc(S(=O)(=O)N3CCCCC3C)cc2)sc2c1CCN(C(C)C)C2 (centres undefined)	inactive
CC1=C(C(=O)Nc2ccc(Cl)cc2)C(c2ccc(C(F)(F)F)cc2)n2nnnc2N1 (centres undefined)	28.2 µM (active)
COc1ccc(-n2nc(C#N)c(Cl)cc2=O)cc1	39.8 µM (active)
COc1ccc(C2CC(c3cccs3)=NN2c2ccc(C=O)cc2)cc1 (centres undefined)	inactive
Cc1cnc(C(=O)OCC(=O)Nc2cccc3ccccc23)cn1	inactive
O=C(O)c1cc(-c2ccc(/C=C3/SC(=S)N(Cc4ccccc4)C3=O)o2)ccc1Cl	inactive
O=C(c1cc(-c2ccc(F)cc2)nc2ccccc12)N1CCN(C2CCS(=O)(=O)C2)CC1 (centres undefined)	inactive
CCCCCC(=O)NC(=S)Nc1ccc(Cl)cn1	inactive
COc1cc(C(=O)OCc2ccc(C)cc2)cc(NC(=O)c2cccs2)c1OC	inactive
c1ccc(CN2CCC(Nc3nc(-c4cccs4)nc4ccccc34)CC2)cc1	31.6 µM (active)
COc1ccc(-c2c(C)c3ccc(O)c(CN4CCOCC4)c3oc2=O)cc1	inactive
CC1(C)C/C(=N\O)C(C(O)c2cccc([N+](=O)[O-])c2)C(C)(C)N1 (centres undefined)	inactive
COc1ccccc1Cc1c(C2CCCCC2)nc2ccc(C)cn12	20 µM (active)
CCCCN1C(=O)C2Cc3c([nH]c4ccccc34)CN2C1=S (centres undefined)	inactive
Cc1ccc(S(=O)(=O)N2C[C@H]3n4c(=O)ccc(=O)n4C[C@H](OC(=O)NCc4ccccc4F)[C@@]3(O)C2)cc1	35.5 µM (active)
O=c1c2ccccc2[nH]c2ccc(F)cc12	inactive
N#CC1=C(N)OC2=C(CC/C2=C\c2ccccc2)C1c1ccccc1 (centres undefined)	inactive
CC(C)N1CCc2c(sc(NC(=O)c3cc4cc([N+](=O)[O-])ccc4s3)c2C(N)=O)C1	29.9 µM (active)
COc1ccc(CCC(=O)OCC(=O)Nc2c(C)n(C)n(-c3ccccc3)c2=O)cc1	inactive
CCOC(=O)C1(CCOC)CCCCC1=O (centres undefined)	inactive
CCOC(=O)C1CCCN(C(=O)c2ccc(Cn3c(=S)[nH]c4cc(C(=O)OC)ccc4c3=O)cc2)C1 (centres undefined)	inactive
O=C(Cc1cccc2ccccc12)Nc1cc(C(=O)O)cc(C(=O)O)c1	inactive
CCOc1ccc(-c2nnc(SCC(=O)Nc3ccc4c(c3)c3ccccc3n4CC)n2N)cc1	31.6 µM (active)

SMILES	Potency
Nc1cccc2c1C(=O)N(CC(=O)NC13CC4CC(CC(C4)C1)C3)C2=O	inactive
CC(C)CC(N)c1csc(NC(=O)Nc2ccccc2Cc2ccccc2)n1 (centres undefined)	22.4 µM (active)
O=[N+]([O-])c1ccc(CSc2ncnc3ccccc23)cc1	inactive
Oc1c(Cl)cc(Cl)cc1/C=N/NC(=S)NC1CC2C=CC1C2 (centres undefined)	inactive
Cc1[nH]n(-c2nc(-c3ccc(Cl)cc3)cs2)c(=O)c1N=Nc1ccc(O)cc1	26.7 µM (active)
O=C(CC[C@H]1O[C@@H](n2ccc(=O)[nH]c2=O)[C@H](O)[C@@H]1O)N[C@H](Cc1ccccc1)C(=O)NCCCN1CCCC1=O	inactive
O=C(COC(=O)C1CC(=O)N(Cc2ccccc2)C1)Nc1cccc([N+](=O)[O-])c1 (centres undefined)	inactive
COc1ccc(OC)c(C2c3c(-c4ccc(Br)cc4)n[nH]c3C(=O)N2c2ccc(Cl)cc2)c1 (centres undefined)	39.8 µM (active)
COC(=O)[C@]12CCCCC=C1N(CCC1=CCCCC1)C(=O)[C@H](CC(=O)NCCc1ccccc1OC)C2	39.8 µM (active)
CCOc1ccccc1N(C)C(=O)c1cc2c(=O)n(CC)c3ccccc3c2s1	39.8 µM (active)
O=c1c2ccccc2nc(/C=C/c2ccc(O)cc2)n1CCc1ccccc1	inactive
CC1=CC(=Cc2sc3ccccc3[n+]2C)C=C(C)N1CC1CCCO1 (centres undefined)	inactive
Cc1c(O)ccc2c(CN3CCN(CCO)CC3)cc(=O)oc12	inactive
CC1(S(=O)(=O)O)CC(=O)c2ccccc2C1=O (centres undefined)	inactive
O=C(Cc1ccc(Cl)cc1)N1CCc2ccccc2C1	inactive
O=C(c1ccc(Br)cc1)C(CN1CCOCC1)c1ccccc1 (centres undefined)	29.9 µM (active)
c1cc2c3c(cccc3c1)NC1(CCC3(CC1)Nc1cccc4cccc(c14)N3)N2	35.5 µM (active)
C=CCOC(=O)C(=O)/C=C/c1coc2ccccc2c1=O	inactive
CC(=O)c1ccc(N2CCN(C(=O)COc3ccc4ccccc4c3)CC2)cc1	inactive
O=C(COC(=O)c1c2c(nc3ccccc13)/C(=C/c1ccco1)CC2)NC1CCCC1	inactive
Cc1ccccc1N1CC(c2nc3ccccc3n2CCC2CCCCC2)CC1=O (centres undefined)	35.5 µM (active)
CC(=O)c1cc2c(s1)-c1cc(F)ccc1OC2	inactive
O=C(N/N=C/c1c(O)ccc2ccccc12)c1[nH]ncc1Br	inactive
O=C(Oc1cc2oc(=O)cc(-c3ccccc3)c2cc1Cl)C1CCCCC1	inactive
COc1ccc(-c2nc3ncccn3c2Nc2ccccc2)cc1	inactive
CC(C)(C)OC(=O)NCCCCCNC(=O)c1[nH]cnc1C(=O)Nc1cc(Br)ccc1F	39.8 µM (active)
